The results in this text go back to PubChem BioAssay AID493131 (Broad Institute, 2011).

Screen size: about 340,000 compounds; about 3,300 (0.97%) were called active.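 The calls were made as follows: active = mean activation above about 17%, with every replicate also reaching it (limit read from the data, passing the limit was not always enough); inconclusive = only one of the two conditions met; inactive = the rest.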 The sample as a whole holds a higher share of actives than the screen did.

For this assay, the target named is Protein FosB (Mus musculus) (UniProt P13346). Briefly: enhancers of mouse delta FosB DNA binding – biochemical, fluorescence polarization, TAMRA-CDK5 oligo, single point, primary screen (AID 493131). The conditions noted are these: purified delta FosB, at 25 µM, active compounds read high, percent of positive-control signal above neutral wells. Background: Fluorescence polarisation rises when a labelled molecule tumbles more slowly, as on binding a larger partner.
Protein FosB (Mus musculus), sequence (P13346 whole entry, looked up): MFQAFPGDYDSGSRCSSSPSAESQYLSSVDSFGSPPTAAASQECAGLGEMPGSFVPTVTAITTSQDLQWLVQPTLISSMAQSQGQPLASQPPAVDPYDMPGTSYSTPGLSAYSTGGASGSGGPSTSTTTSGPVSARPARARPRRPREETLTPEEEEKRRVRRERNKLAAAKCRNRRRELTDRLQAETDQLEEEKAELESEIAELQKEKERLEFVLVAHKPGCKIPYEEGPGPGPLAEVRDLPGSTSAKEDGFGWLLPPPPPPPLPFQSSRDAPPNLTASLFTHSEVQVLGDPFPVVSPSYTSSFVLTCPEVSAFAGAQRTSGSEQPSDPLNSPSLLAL
As for `NN=C(NN=Cc1ccccc1)c1ccccc1`, the activation is -14.8% (inactive).

Regarding `O=C(COc1ccccc1)Nc1nonc1NC(=O)COc1ccccc1`, the activation was 1.39% (inactive).

Consider `COc1ccc(C(=O)n2nc(C)c(Br)c2C)cc1OC`, for which the activation is 3.74% (inactive).

In the case of `COc1ccc(C(CNC(=O)c2cccc(S(=O)(=O)Nc3ccc(Br)cc3)c2)N(C)C)cc1` (stereo not given), the activation was 14% (inactive).

For the compound `COc1ccc2c(c1)c(=Cc1ccc(N(C)C)cc1)c1cc(-c3ccccc3)[n+](C)n12`, the activation is 126% (active).

For `O=C(NCc1ccco1)c1cc2sccc2n1Cc1ccc(F)cc1`, the activation was -6.3% (inactive).

Regarding `CN(C(=O)COC(=O)c1ccc(Br)o1)c1c(N)n(Cc2ccccc2)c(=O)[nH]c1=O`, the activation was 5.25% (inactive).

In the case of `COc1cc(/C=C/C(=O)Nc2ccc(OC)c(S(=O)(=O)N3CCOCC3)c2)ccc1OCC#N`, the activation was -6.09% (inactive).

On to `O=c1c(/C=N/O)coc2ccc(Cl)cc12`, for which the activation is -6.61% (inactive).

As for `Cc1[nH]c2c(C(=O)N3CCCC(CCC(=O)NCc4ccccc4F)C3)cccc2c1C` (stereo not given), the activation was -10% (inactive).

On to `COc1ccc(Br)cc1C(=O)Nc1cccc(C)c1C`, for which the activation was 6.11% (inactive).

For `COC(=O)/C(=C\Nc1ccccc1)NC(=O)c1ccc(Cl)cc1Cl`, the activation was 4.01% (inactive).

Consider `Cc1ccc(C)c(NC(=O)C(OC(=O)c2ccc(C)s2)c2ccccc2)c1` (stereo not given), for which the activation was 23.6% (active).

On to `CC(=O)Nc1ccc(C(=O)CSc2nnc(Cc3ccccc3)o2)cc1`, for which the activation was 32.2% (active).

Turning to `CN(CC(O)COc1ccc(S(=O)(=O)N2CCOCC2)cc1Cl)C1CCCCC1` (stereo not given), the activation was -9.15% (inactive).

Regarding `CCOC(=O)Cc1csc(SCC(=O)NC(C)C23CC4CC(CC(C4)C2)C3)n1` (stereo not given), the activation is -21% (inactive).

Turning to `Cc1ccc(OS(=O)Nc2cccc3nccnc23)cc1` (stereo not given), the activation is -0.877% (inactive).

On to `C[C@@H]1O[C@@H](OC[C@H]2O[C@@H](Oc3c(-c4ccc(O)cc4)oc4cc(O)cc(O)c4c3=O)[C@H](O)[C@@H](O)[C@@H]2O)[C@H](O)[C@H](O)[C@H]1O`, for which the activation was -1.58% (inactive).

For the compound `Nc1nc(COC(=O)CCC(=O)c2ccc(Cl)cc2)nc(Nc2ccccc2)n1`, the activation was 21.6% (active).

On to `CC(C)c1c(C(=O)N/N=C/c2ccc(-c3ccccc3)cc2)nnn1-c1nonc1N`, for which the activation is -2.45% (inactive).

For `Cn1c(=O)c2c(nc(Br)n2CCSc2nc3ccccc3o2)n(C)c1=O`, the activation is 1.42% (inactive).

Take `CC1(C)CC2CC(C)(CN2c2ncnc3ccc(Br)cc23)C1` (stereo not given): the activation was -14.7% (inactive).

As to `Nc1cc(=O)n(Cc2ccccc2)c(=O)n1Cc1ccccc1`, the activation was -1.18% (inactive).

With `CC(C)Nc1ccc(-n2nc3ccccc3[n+]2[O-])cc1`, the activation was -2.96% (inactive).

`Nc1ccccc1/C=N\N=C/c1ccccc1N`: the activation is 1.65% (inactive).

Take `O=C1/C(=C/c2coc3ccc(O)cc3c2=O)SC(=S)N1c1ccccc1`: the activation is 45.3% (active).

With `C=CCn1c(=O)n(C)c2c(=O)n(C)c(=O)n(C)c21`, the activation was -1.42% (inactive).

As to `Cc1ccc(S(=O)(=O)N2CCC(Oc3ccc(-n4cnnn4)cc3)CC2)cc1`, the activation was 58.6% (active).

With `N#Cc1ccccc1S(=O)(=O)N1CCN(C(=O)c2cc(-c3ccccc3)nn2-c2ccccc2)CC1`, the activation is 1.25% (inactive).

In the case of `CS(=O)(=O)N(CC(=O)NCc1ccco1)c1ccc2c(c1)OCO2`, the activation is 2.32% (inactive).

For `O=C(Nc1ccc2cn[nH]c2c1)c1ccc(S(=O)(=O)N2CCOCC2)cc1`, the activation is -7.23% (inactive).

With `O=C(CSc1nnc(Cn2cnc3ccccc32)o1)c1ccccc1`, the activation is -10.9% (inactive).

On to `COc1ccc(/C=C/C(=O)Nc2c(C)nn(C)c2C)cc1COc1ccc(Br)cc1`, for which the activation is 21.7% (active).

In the case of `O=C(Nc1ccc(S(=O)(=O)N2CCc3ccccc3C2)cc1)c1ccccc1`, the activation is 25.5% (active).

As for `O=C1c2ccncc2C(=O)N1C1CCCCC1`, the activation was -3.57% (inactive).

For the compound `CCCCCCCCCCOC(=O)Cn1c(COc2cccc(OC)c2)[n+](C)c2ccccc21`, the activation was 28.7% (active).

For the compound `CCn1ccnc1CNC(=O)CC1C(=O)NCCN1Cc1ccc(F)cc1Cl` (stereo not given), the activation is -11.3% (inactive).

As for `COc1cccc(OCc2cc(/C=N/NC(=O)c3nc(Cl)c(Cl)c(N)c3Cl)ccc2OC)c1`, the activation is 59.2% (active).

Consider `CC(OC(=O)c1cc2ccccc2o1)C(=O)Nc1ccc(N2CCOCC2)cc1` (stereo not given), for which the activation was -0.675% (inactive).

With `CC(NS(=O)(=O)c1ccc(Cl)cc1)C(=O)Nc1ccc2c(c1)OCCO2` (stereo not given), the activation was 1.9% (inactive).

Take `O=C(NC(=S)Nc1ccc(NC(=O)c2cccs2)cc1)c1ccc([N+](=O)[O-])cc1`: the activation was -0.174% (inactive).

With `COc1ccc(C)cc1NC(=O)CN(C)S(=O)(=O)c1ccc2c(c1)n(C)c(=O)c(=O)n2C`, the activation is -14% (inactive).

Consider `CCCOc1ccc(/C=N/NC(=O)C2CC2)c(OCCC)c1`, for which the activation was -10.6% (inactive).

As for `COc1ccc(C)cc1NC(=O)CCCN1C(=O)NC(C)(C)C1=O`, the activation was 1.82% (inactive).

In the case of `O=C1CC(c2ccccc2)C(=O)N1c1cccc(O)c1` (stereo not given), the activation is 0.8% (inactive).

In the case of `COc1cccc(CNC(=O)c2n[nH]c3ccccc23)c1`, the activation is -2.62% (inactive).

On to `Cc1nn(Cc2ccc(Cl)cc2)c(Cl)c1/C=N/NC(=O)CNc1ccccc1F`, for which the activation was 20.3% (active).

Consider `C#CCOCCOCCOCCNc1nc(N2CCN(C(=O)[C@H](CCC(=O)O)n3cc(CN)nn3)CC2)nc(N2CCN(C(=O)[C@H](CCC(=O)O)n3cc(CN)nn3)CC2)n1`, for which the activation is -0.339% (inactive).

Turning to `Cc1onc(-c2ccccc2Cl)c1C(=O)N(Cc1ccc(N(C)C)cc1)C(C)C`, the activation was -12.7% (inactive).

On to `COc1ccc(C(=O)Nc2c(N)nc(SCC(=O)N3CCC(C)CC3)[nH]c2=O)cc1OC`, for which the activation was -3.09% (inactive).

Regarding `CCC(C)NC(=O)c1ccc(NC(=O)CC2SC(N3CCCCC3)=NC2=O)cc1` (stereo not given), the activation was -9.42% (inactive).

With `CCOC(=O)C1=C(O)/C(=C/c2cc(C)n(-c3ccccc3)c2C)N=C1C`, the activation is -14.4% (inactive).

With `COc1ccc(S(=O)(=O)NCCOc2ccccc2)cc1F`, the activation was 7.41% (inactive).

On to `Cc1ccc(CC2CC(=O)N(c3ccc4c(c3)OCCO4)C2=O)cc1` (stereo not given), for which the activation was -9.23% (inactive).

For `Cc1ccc(S(=O)(=O)N2CCN(C(=O)COC(=O)c3c(C)cc(C)cc3C)CC2)c(C)c1`, the activation is -5.88% (inactive).
